Assay outcomes (PubChem BioAssay)
GSIS activator: GLuc luminescence reporter in INS-1E cells, primary screen for activators of glucose-dependent secretion of insulin; INS-1E GLuc reporter insulin secretion, 2-3 h; 370,000 tested, 0.61% active; activation, % at 16.6 µM;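 active means lowest replicate activation of at least 40%, so every replicate reaches that level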;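 further: 0% = median of neutral control wells and 100% = median of IBMX positive control wells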
Wnt bcat act: Wnt/beta-catenin pathway activators, primary screen, cell-based, plate reader, single point; Wnt/beta-catenin reporter cell assay, activator; activation, % at 9.35 µM; 300,000 tested, 1.2% active; AID 743398, 2014; in the data active means activation above about 30%, passing the limit was not always enough;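 further: 0% = neutral control wells and 100% = positive control wells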
HIV Env fusion: inhibitors of HIV-1 Env-driven cell-cell fusion, primary screen, HeLa-JRFL effector, CEM21 target cells, luciferase; inhibition, % at 12.3 µM; 360,000 tested, 1.1% active;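 active means mean replicate inhibition score of at least 50 and every replicate individually at or above 50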;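 further: 0% = plate neutral controls and 100% = maraviroc near 300 nM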
MITF TRPM1 HTS: activators of MITF-driven TRPM1 promoter reporter, primary screen, cell-based, SK-MEL-5, luciferase, single point | activation, % at 12.5 µM | 300,000 tested, 0.75% active | SK-MEL-5 TRPM1-promoter luciferase, 24 h; % of positive control, neutral wells = 0;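 active means mean activation of at least 80% with every replicate also reaching 80%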;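 further: 0% = neutral control wells and 100% = parthenolide positive control wells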
F508del corr: F508del CFTR correction, initial screen, CFBE line, single point | CFBE cells, YFP halide quenching; stimulated with forskolin plus potentiator P3; % fluorescence drop versus neutral controls | activity (quench increase), % at 7.58 µM | 350,000 tested, 0.36% active | AID 720511, 2013;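 active means mean added fluorescence quench of at least 8% versus neutral control, with both replicates also reaching 8%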;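 further: cells transiently co-express mutant CFTR-F508del with the halide-sensitive YFP; corrector assay measuring rescue of mutant channel to the surface after 24 h compound exposure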
Active calls of the source: *; x = not tested or not shown; [ ] = remark or other dose. Compounds with a hit are over-represented: about 2.7% of the library has one in this group of screens.

SMILES	GSIS activator	Wnt bcat act	HIV Env fusion	MITF TRPM1 HTS	F508del corr
CCc1sc(C(=O)Nc2nccs2)cc1C	27.7	46.9*	-117.3	55.9	2.7
CN1C(=O)c2cc(NC(=O)Cc3ccccc3)ccc2OC[C@H]2O[C@@H](CC(=O)NCc3ccc(Cl)cc3)CC[C@H]21	-2.9	x	10.0[16.7 µM]	x	-1.1
N#Cc1c(-c2ccccc2)cc(-c2ccc3c(c2)OCO3)[nH]c1=O	x	-2.5	4.9	-5.6	3.5
COCCCn1c(SCc2ccc(OC)cc2)nc2cc(OC)c(OC)cc2c1=N	x	x	56.7*	21.4	x
CN1CCN(C(=O)C[C@@H]2CC[C@@H]3[C@H](COC[C@@H](O)CN3C(=O)C3CCOCC3)O2)CC1	17.4	x	-9.2[16.7 µM]	x	-1.8
O=C(c1ccccn1)N1C[C@@H]2[C@H](c3ccccc31)[C@@H](CO)N2C(=O)C1CC1	6.7	x	x	x	-0.6
COc1ccc(/C=C2\CCC(C3CCCC3)C2=O)cc1 (stereo unspecified)	1.4	-1.0	-36.8	97.7*	1.8
CCC(C)(C)c1ccc(Oc2ccc(N)cc2)cc1	2.7	-15.4	60.5*	-97.0	-5.2
COc1ccc(/C=C2\SC(=O)N(CCCC(=O)Nc3cc(Cl)ccc3C(=O)O)C2=O)cc1	12.2	-20.7	61.2*	-88.2	-1.2
CO[C@@H]1CN(C)C(=O)c2cc(NC(=O)c3cc(C)on3)ccc2OC[C@H](C)N(C(C)=O)C[C@H]1C	7.5	x	x	x	-0.4
O=C(C[C@@H]1C=C[C@@H](NC(=O)Nc2ccccc2F)[C@@H](CO)O1)NCc1ccccc1	9.7	x	x	x	-0.6
Cc1ccc(S(=O)(=O)N(C)C[C@@H]2Oc3ccc(NC(=O)Nc4cccc5ccccc45)cc3CC(=O)N([C@@H](C)CO)C[C@@H]2C)cc1	4.1	x	56.4*[16.7 µM]	x	-0.8
NC1=NC[C@H](Cc2ccc(O)cc2)N1CCCCC1CCCCC1	x	-4.8	36.8	-39.0	0.2
CCCCCc1c(-c2ccccc2)ncn1CCc1ccccc1OC	-4.7	-4.6	12.7	x	1.9
C[C@@H]1CN([C@H](C)CO)S(=O)(=O)c2ccc(-c3ccc(C#N)cc3)cc2O[C@H]1CN(C)Cc1cccc(F)c1	-5.8	x	24.0[16.7 µM]	x	8.1*
c1ccc(CCc2nc(-c3ccccn3)no2)cc1	x	x	x	127.6*	x
COCCNC(=O)C[C@@H]1CC[C@@H]2[C@H](COC[C@H](O)CN2C(=O)Nc2ccccc2OC)O1	-0.4	x	x	x	-1.2
C[C@H]1CCCCO[C@H](CN(C)Cc2ccc(Cl)c(Cl)c2)[C@@H](C)CN([C@@H](C)CO)C(=O)c2cc(NC(=O)CCC(F)(F)F)ccc2O1	-30.0	x	78.7*[16.7 µM]	x	1.3
COc1cc(/C=C2\SC(=S)N(CCC(=O)Nc3cccc(O)c3)C2=O)cc(OC)c1OC	-24.3	-0.7	2.2	-1.2	-0.9
CCCCCCn1c(-c2cccs2)n[nH]c1=S	45.8*	0.6	13.8	0.2	-0.2
Cc1ccc(-c2cc3nc(NCCc4ccncc4)n(C)c(=O)c3s2)cc1	5.9	42.4*	-106.1	x	2.5
Cc1ccccc1-c1cnc2c(c1)C(=O)N([C@@H](C)CO)C[C@@H](C)[C@H](CN(C)C(=O)c1ccccc1)O2	2.6	x	-10.6[16.7 µM]	x	-2.6
CO[C@H]1CN(C)C(=O)c2ccc(NS(=O)(=O)c3ccc(C)cc3)cc2OC[C@@H](C)N(C(=O)NC(C)C)C[C@H]1C	-26.6	x	x	x	-0.5
C/C=C/c1ccc2c(c1)O[C@H](CN(C)C(=O)NC1CCCCC1)[C@@H](C)CN([C@H](C)CO)S2(=O)=O	-11.8	x	-27.9[16.7 µM]	x	6.1
COc1ccc(C(=O)COC(=O)c2cc(=O)[nH]c3ccccc23)c(OC)c1	-0.5	26.5	-53.9	100.0*	1.0
SMILES	GSIS activator	Wnt bcat act	HIV Env fusion	MITF TRPM1 HTS	F508del corr
CC(C)C(=O)Nc1nc(-c2ccccc2)ns1	x	-5.4	-264.3	134.8*	x
C[C@@H](C(=O)NCc1ccc(S(C)(=O)=O)cc1)[C@H]1C[C@]1(C)[C@H](NC(=O)OCc1ccccc1)c1ccccc1	-40.5	-2.0	55.2*	x	-0.4
CC(C)CNCC(=O)N1c2ccccc2Sc2ccccc21	x	-4.6	-33.7	-8.2	x
N#CCCCc1cc2ccccc2cn1	50.6*	0.5	-344.6	12.0	0.5
O=c1[nH]c2ccccc2nc1-c1nnnn1C1CCCC1	49.3*	-0.4	-16.2	x	-1.2
O=C(CN1C(=O)CCC1=O)c1ccc(-c2ccccc2)cc1	-1.8	4.2	-1.9	0.9	x
C[C@@H]1CCCCO[C@@H](CN(C)S(=O)(=O)c2cccs2)[C@H](C)CN([C@H](C)CO)C(=O)c2cc(NC(=O)Nc3ccccc3)ccc2O1	-13.3	x	17.4[16.7 µM]	x	1.0
CCC(=O)Nc1ccc2c(c1)OC[C@H](C)N(C(=O)CC)C[C@@H](C)[C@H](OC)CN(C)C2=O	-7.8	x	x	x	-1.6
CN(C)c1ccc(C=Cc2cnccn2)cc1	x	2.3	-2.3	26.6	-1.0
Cn1cc([N+](=O)[O-])c(C(=O)Nc2ccc(C(=O)N3CCCCC3)cc2)n1	3.0	-1.1	6.4	-8.1	x
COc1cc2[nH]c3c(Cl)ncnc3c2cc1OC	53.6*	-4.1	-12.0	14.4	x
CC(C)(C)n1nnnc1C(c1ccccn1)N(Cc1ccccc1)Cc1ccc(Cl)cc1 (stereo unspecified)	x	-17.8	127.4*	-7.1	x
Cc1ccc(NC(=S)NNC(=S)Nc2cccc(C(F)(F)F)c2)cc1	-18.6	39.8*	-9.9	x	1.9
CCNC(=O)C[C@@H]1CC[C@@H]2[C@H](COc3ccc(NC(=O)NC(C)C)cc3C(=O)N2C)O1	-7.5	x	5.9[16.7 µM]	x	3.0
COc1ccccc1Nc1nnc(SCC(=O)NC(=O)Nc2ccc3c(c2)OCCO3)s1	80.7*	-2.4	-26.9	-2.8	x
CO[C@@H]1CN(C)C(=O)c2cc(NC(=O)c3ccno3)ccc2OC[C@H](C)N(S(C)(=O)=O)C[C@@H]1C	-2.4	x	x	x	-1.7
COc1cccc(S(=O)(=O)N(C)C[C@@H]2OCc3ccccc3-c3c(n(C)c4ccccc34)C(=O)N([C@@H](C)CO)C[C@@H]2C)c1	2.4	x	60.2*[16.7 µM]	x	-2.7
CN(C)S(=O)(=O)c1cc(NC(=O)COC(=O)CCc2ccccc2)ccc1Cl	-2.4	0.8	10.3	-9.9	-1.6
Cc1ccccc1CN(C)C[C@H]1OCc2cn(nn2)CCCC(=O)N([C@H](C)CO)C[C@H]1C	-1.8	x	-4.9[16.7 µM]	x	-0.6
CCCCN(C(=O)c1cc(S(=O)(=O)N2CCCCCC2)ccc1OC)c1ccccc1	-54.6	0.5	93.3*	-10.3	-4.5
COC(=O)C[C@H]1CC[C@@H]2[C@H](COc3ccc(NC(=O)c4ccc(C(F)(F)F)cc4)cc3C(=O)N2C)O1	-5.4	x	x	x	1.6
